Measurements as given in PubChem BioAssay (NCI).
This is part of a sample that, as a whole, favours compounds with a hit. Of some 83,000 tested, about 20% had one in any assay.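 Step 1: grow cells in 96-well plates. Step 2: add test compound at a single concentration. Step 3: incubate 48 h. Step 4: record percent growth.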 Unmarked numbers belong to inactive results. Active and inactive are the calls of the source. How the source made its calls: active means growth percent below 10; inactive means the rest.

Assays:
Assay in all cases: NCI-60 one-dose screen, 48 h (100 = growth as untreated, 0 = no growth, -100 = all killed)
Settings in all cases: 10 µM unless noted
NCI-H23 lung = tested on: NCI-H23 lung
NCI-H226 lung = tested on: NCI-H226 lung
NCI-H322M lung = tested on: NCI-H322M lung
HOP-62 NSCLC = tested on: HOP-62 NSCLC
NCI-H460 lung = tested on: NCI-H460 lung
786-0 renal = tested on: 786-0 renal
MDA-MB-231 breast = tested on: MDA-MB-231 breast
SF-268 CNS = tested on: SF-268 CNS
SF-539 CNS = tested on: SF-539 CNS
U251 CNS = tested on: U251 CNS
UACC-62 melanoma = tested on: UACC-62 melanoma
SK-MEL-28 melanoma = tested on: SK-MEL-28 melanoma
SN12C renal = tested on: SN12C renal
UO-31 renal = tested on: UO-31 renal
OVCAR-8 ovarian = tested on: OVCAR-8 ovarian
OVCAR-3 ovarian = tested on: OVCAR-3 ovarian
MDA-MB-435 melanoma = tested on: MDA-MB-435 melanoma
SW-620 colon = tested on: SW-620 colon
MCF7 breast = tested on: MCF7 breast
KM12 colon = tested on: KM12 colon

Structure (SMILES) | growth (NCI-H23 lung) | growth (NCI-H226 lung) | growth (NCI-H322M lung) | growth (HOP-62 NSCLC) | growth (NCI-H460 lung) | growth (786-0 renal) | growth (MDA-MB-231 breast) | growth (SF-268 CNS) | growth (SF-539 CNS) | growth (U251 CNS) | growth (UACC-62 melanoma) | growth (SK-MEL-28 melanoma) | growth (SN12C renal) | growth (UO-31 renal) | growth (OVCAR-8 ovarian) | growth (OVCAR-3 ovarian) | growth (MDA-MB-435 melanoma) | growth (SW-620 colon) | growth (MCF7 breast) | growth (KM12 colon)
CC(C)CCC1(CCO)C(=O)NC(=S)NC1=O | 110% | 105% | 105% | 105% | 109% | 110% | 104% | 95.1% | 125% | 97.2% | 97.3% | 116% | 100% | 84.1% | 101% | 108% | 104% | 105% | 109% | 104%
CCOc1cc(/C=N\Nc2nnc(C)n2N)c(C)cc1N(CCCl)CCCl | -20.2% (active) | 26.6% | 11.3% | 22.6% | 4.94% (active) | 13.1% | 38.2% | 28.2% | 34.5% | 14.4% | -1.59% (active) | 37.4% | 17.3% | -42.2% (active) | 19.5% | 4.15% (active) | 7.67% (active) | 10.4% | 9.29% (active) | 13.8%
COC(=O)C(=[N+]=[N-])C(=O)OC | 98.1% | 99.2% | 103% | 103% | 106% | 98.3% | 113% | 106% | 103% | 104% | 95.3% | 105% | 98% | 88.3% | 101% | 118% | 100% | 100% | 88.3% | 110%
COC(=O)C[Se]C(=O)c1ccccc1OC(C)=O | 76.2% | 56.3% | 77.5% | 32.7% | 76.5% | 89.8% | 71.3% | 72.3% | 75.1% | 66.3% | 77.8% | 84.1% | 93.2% | 35.7% | 45.4% | 84.5% | 87.9% | 97.8% | 65.5% | 22.1%
CCOC(=O)/C(C#N)=C/c1ccc(N(CCCl)CCCl)cc1 | 94.9% | 72.2% | 110% | 81.7% | 41.4% | 84.1% | 90.8% | 77.5% | 84.9% | 92% | 66.5% | 99% | 72.4% | 79.3% | 71.6% | 108% | 94.4% | 87.3% | 71.9% | 106%
O=C(O)c1cccc(CCl)c1 | 108% | 104% | 107% | 108% | 103% | 101% | 113% | 102% | 94.3% | 96.7% | 108% | 110% | 107% | 90.3% | 96.5% | 109% | 104% | 110% | 98.4% | 96.3%
COc1cc(C2=NN(c3ccccc3)C(c3sc(N(CCCl)CCCl)nc3Cl)C2)cc(OC)c1OC (stereo not given) | 92.5% | 81.8% | 91.4% | 79.7% | 91.6% | 91.8% | 85.6% | 80.7% | 110% | 85.6% | 48.4% | 99.1% | 79.9% | 75.5% | 90.4% | 98.7% | 101% | 97.2% | 86.6% | 82.8%
ClCCN(CCCl)c1ccc(C=NCCc2c[nH]c3ccccc23)cc1 | 71.7% | -10.5% (active) | 111% | 73.1% | 22.6% | 63.4% | 98.8% | 72.2% | 71.8% | 72.6% | 56.9% | 108% | 62.7% | 60.6% | 74.8% | 93.3% | 110% | 84.4% | 56% | 101%
CCOC(=O)Nc1cc(Cl)c([N+](=O)[O-])c(NC(=O)OCC)n1 | 87.8% | 100% | 97.1% | 126% | 109% | 104% | 108% | 75.2% | 107% | 102% | 82.6% | 79% | 96.5% | 99.5% | 64.6% | 103% | 65.4% | 71.3% | 51.4% | 71.3%
O=[N+]([O-])c1cccc([As]=[As]c2cccc([N+](=O)[O-])c2)c1 (stereo not given) | -36.4% (active) | -60.7% (active) | -97.4% (active) | -95.1% (active) | -65.7% (active) | -93% (active) | -91.8% (active) | -92.1% (active) | -99.7% (active) | -96.1% (active) | -97.6% (active) | -98.4% (active) | -96% (active) | -98.7% (active) | -70% (active) | -96.1% (active) | -91.5% (active) | -68.8% (active) | -53.6% (active) | -92.7% (active)
Cc1cccc(N(C)c2cccc3c2C(=O)[Se]C3)c1C | 31.2% | 36.6% | 72.8% | 18.8% | 62.8% | 78% | 53.6% | 52.4% | 56.4% | 47% | 64.6% | 75.6% | 84.8% | 23% | 20.2% | 66.3% | 78% | 67.1% | 49.6% | 14.6%
COc1ccc(C(=O)c2ccc([As]=O)cc2)cc1 (stereo not given) | -43.4% (active) | -59.6% (active) | -94.1% (active) | -86.1% (active) | -62.5% (active) | -99.5% (active) | -71% (active) | -83.5% (active) | -91.6% (active) | -98.1% (active) | -82.1% (active) | -87.1% (active) | -52.8% (active) | -95% (active) | -84.2% (active) | -40.4% (active) | -80.9% (active) | -64.4% (active) | -20.3% (active) | -93.7% (active)
NC(Cc1ccc(O)cc1)C(=O)N/N=C/c1ccc(N(CCCl)CCCl)cc1 (stereo not given) | 69.6% | 46.8% | 102% | 95.4% | 27.1% | 43% | 73.7% | 55.9% | 33.3% | 76.7% | 31.4% | 108% | 46.4% | 52.2% | 80.5% | 101% | 84.7% | 86.9% | 54.5% | 75%
CC(N)Cc1ccc(O)cc1 (stereo not given) | 108% | 99.2% | 95.5% | 111% | 109% | 98.6% | 106% | 99.4% | 117% | 106% | 105% | 124% | 105% | 79.3% | 101% | 108% | 106% | 103% | 100% | 107%
COc1ccc(C2=NN(c3ccccc3)C(c3sc(N(CCCl)CCCl)nc3Cl)C2)cc1 (stereo not given) | 76.7% | 76.2% | 92.7% | 80.1% | 99% | 103% | 68.4% | 86.8% | 104% | 94.4% | 65.1% | 97.9% | 90.5% | 78.6% | 87.8% | 93.3% | 90.5% | 92.5% | 87.3% | 81.4%
O=C1NC2(CCNCC2)Nc2ccccc21 | 100% | 97.7% | 109% | 96.6% | 110% | 107% | 120% | 106% | 114% | 91.2% | 96.1% | 116% | 99.1% | 89.4% | 84.4% | 108% | 104% | 102% | 107% | 105%
